From PubChem BioAssay (NCI)
The panel holds about 83,000 compounds, 20% with a hit somewhere; the sample as a whole holds those more often.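 Compound tested at a single concentration for 48 hours in 96-well plates; a percent growth value below 10 was scored as active.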 Active and inactive are the calls of the source.

What was measured:
Experiment in all cases: NCI-60 one-dose screen, 48 h (100 = growth as untreated, 0 = no growth, -100 = all killed)
Conditions in all cases: 10 µM unless noted
SK-MEL-2 melanoma = test system: SK-MEL-2 melanoma
EKVX NSCLC = test system: EKVX NSCLC
SN12C renal = test system: SN12C renal
UO-31 renal = test system: UO-31 renal
TK-10 renal = test system: TK-10 renal
ACHN renal = test system: ACHN renal
CAKI-1 renal = test system: CAKI-1 renal
A498 renal = test system: A498 renal
CCRF-CEM leukemia = test system: CCRF-CEM leukemia
MOLT-4 leukemia = test system: MOLT-4 leukemia
OVCAR-8 ovarian = test system: OVCAR-8 ovarian
OVCAR-5 ovarian = test system: OVCAR-5 ovarian
OVCAR-4 ovarian = test system: OVCAR-4 ovarian
SK-OV-3 ovarian = test system: SK-OV-3 ovarian
IGROV1 ovarian = test system: IGROV1 ovarian
OVCAR-3 ovarian = test system: OVCAR-3 ovarian
HS 578T breast = test system: HS 578T breast
NCI/ADR-RES ovarian = test system: NCI/ADR-RES ovarian
RPMI-8226 leukemia = test system: RPMI-8226 leukemia

Measured: growth

COc1nc2ccc(C)cc2cc1-c1nc2c(cnn2-c2ccc(Br)cc2)c(=O)[nH]1
active: A498 renal 7.08% | OVCAR-3 ovarian -17%
inactive: SK-MEL-2 melanoma 48.2% | EKVX NSCLC 53.5% | SN12C renal 48.5% | UO-31 renal 45.7% | TK-10 renal 77.3% | ACHN renal 37.6% | CAKI-1 renal 48.1% | CCRF-CEM leukemia 17.9% | MOLT-4 leukemia 58.9% | OVCAR-8 ovarian 40.7% | OVCAR-5 ovarian 73.2% | OVCAR-4 ovarian 58% | SK-OV-3 ovarian 43.3% | IGROV1 ovarian 38.4% | HS 578T breast 34.3% | NCI/ADR-RES ovarian 14.2%

Clc1ccc(C(/C=C/c2sc(Cl)nc2Cl)=N/Nc2cc(Cl)cc(Cl)c2)cc1
inactive: SK-MEL-2 melanoma 106% | EKVX NSCLC 103% | SN12C renal 100% | UO-31 renal 83% | TK-10 renal 119% | ACHN renal 102% | CAKI-1 renal 98.2% | A498 renal 101% | CCRF-CEM leukemia 94.5% | MOLT-4 leukemia 96.6% | RPMI-8226 leukemia 98.1% | OVCAR-5 ovarian 104% | OVCAR-4 ovarian 100% | SK-OV-3 ovarian 98.9% | IGROV1 ovarian 89.7% | OVCAR-3 ovarian 103% | HS 578T breast 98.3% | NCI/ADR-RES ovarian 104%

CCN1C(=O)N(CC)C2Nn3c(s/c(=C4\C(=O)N(CC(C)C)c5ccccc54)c3=O)=NC21 (configuration not stated)
active: A498 renal -6.38%
inactive: SK-MEL-2 melanoma 66.4% | EKVX NSCLC 63.8% | SN12C renal 48.9% | UO-31 renal 49.8% | TK-10 renal 13.1% | ACHN renal 52.5% | CAKI-1 renal 34.1% | CCRF-CEM leukemia 42.6% | MOLT-4 leukemia 48.7% | OVCAR-8 ovarian 44.7% | OVCAR-5 ovarian 52.5% | OVCAR-4 ovarian 56.5% | SK-OV-3 ovarian 56.2% | IGROV1 ovarian 47.9% | OVCAR-3 ovarian 21.5% | HS 578T breast 40.5% | NCI/ADR-RES ovarian 11.3%

COc1ccc2c(c1)c(-c1nn3cc(-c4cccs4)nc3s1)cn2C
inactive: SK-MEL-2 melanoma 91.5% | EKVX NSCLC 66.2% | SN12C renal 79.3% | UO-31 renal 39.3% | TK-10 renal 73.3% | ACHN renal 69.9% | CAKI-1 renal 55.3% | A498 renal 50.3% | CCRF-CEM leukemia 67% | MOLT-4 leukemia 45.7% | OVCAR-8 ovarian 85.3% | OVCAR-5 ovarian 66.5% | OVCAR-4 ovarian 70.6% | SK-OV-3 ovarian 84.8% | IGROV1 ovarian 52.9% | OVCAR-3 ovarian 96.4% | HS 578T breast 45.1% | NCI/ADR-RES ovarian 80.3%

CCC12CCC[N+]3([O-])CCC4(C(=Nc5ccccc54)C(O)(C(=O)OC)C1)C23 (configuration not stated)
inactive: SK-MEL-2 melanoma 121% | EKVX NSCLC 101% | SN12C renal 99.9% | UO-31 renal 87.6% | TK-10 renal 113% | ACHN renal 102% | CAKI-1 renal 103% | A498 renal 108% | CCRF-CEM leukemia 99.9% | MOLT-4 leukemia 98.2% | RPMI-8226 leukemia 99.9% | OVCAR-5 ovarian 93.6% | OVCAR-4 ovarian 106% | SK-OV-3 ovarian 103% | IGROV1 ovarian 138% | OVCAR-3 ovarian 106% | HS 578T breast 92.7% | NCI/ADR-RES ovarian 103%

O=C(/C=C/c1ccc([N+](=O)[O-])o1)NNC(=O)c1cc2ccccc2cc1O
active: SK-MEL-2 melanoma -50.9% | SN12C renal 7.5% | UO-31 renal 2.06% | ACHN renal -82% | A498 renal -51% | CCRF-CEM leukemia 6.58% | MOLT-4 leukemia 3.05% | OVCAR-8 ovarian 8.19% | IGROV1 ovarian -1.53% | OVCAR-3 ovarian -32.3% | NCI/ADR-RES ovarian 5.33%
inactive: EKVX NSCLC 38.6% | TK-10 renal 19.3% | CAKI-1 renal 22.5% | OVCAR-5 ovarian 45.7% | OVCAR-4 ovarian 29.3% | SK-OV-3 ovarian 32.8% | HS 578T breast 33%

Cc1nc2cnc(N)c(C#Cc3cncc(C(=O)Nc4ccc(CN5CCN(C)CC5)c(C(F)(F)F)c4)c3)c2nc1C
active: SK-MEL-2 melanoma -33.9% | EKVX NSCLC 7.92% | SN12C renal 9.49% | UO-31 renal 2.11% | TK-10 renal 4.77% | ACHN renal 0.0511% | CAKI-1 renal -36.4% | A498 renal -81% | MOLT-4 leukemia 8.72% | RPMI-8226 leukemia -23% | OVCAR-5 ovarian 8.89% | OVCAR-4 ovarian -10.9% | SK-OV-3 ovarian 8.06% | IGROV1 ovarian -10.4% | OVCAR-3 ovarian 8.72% | HS 578T breast -20.2%
inactive: CCRF-CEM leukemia 13.7% | NCI/ADR-RES ovarian 36.1%

Cn1cc(C(=O)c2nc(-c3cn(C)c4ccc(F)cc34)no2)c2cc(F)ccc21
inactive: SK-MEL-2 melanoma 102% | EKVX NSCLC 107% | SN12C renal 91.9% | UO-31 renal 63% | TK-10 renal 108% | ACHN renal 94.1% | CAKI-1 renal 88.9% | A498 renal 113% | CCRF-CEM leukemia 92% | MOLT-4 leukemia 99.6% | OVCAR-8 ovarian 95.5% | OVCAR-5 ovarian 85.9% | OVCAR-4 ovarian 90.8% | SK-OV-3 ovarian 81% | IGROV1 ovarian 77.8% | OVCAR-3 ovarian 98.4% | HS 578T breast 87% | NCI/ADR-RES ovarian 102%

c1ccc(Nc2cc(-c3cccnc3)[nH]n2)cc1
inactive: SK-MEL-2 melanoma 112% | EKVX NSCLC 98.1% | SN12C renal 99.3% | UO-31 renal 80% | TK-10 renal 103% | ACHN renal 91.8% | CAKI-1 renal 90.1% | A498 renal 69% | CCRF-CEM leukemia 106% | MOLT-4 leukemia 93.6% | OVCAR-8 ovarian 95.8% | OVCAR-5 ovarian 93.6% | OVCAR-4 ovarian 96.6% | SK-OV-3 ovarian 92.9% | IGROV1 ovarian 95.7% | OVCAR-3 ovarian 100% | HS 578T breast 101% | NCI/ADR-RES ovarian 105%
